Whole data set: some 1,100 sequences, median “thermal melting temperature (Tm) of peptide-HLA complex” near 58, cut for the lowest 2% near 42. Only a selection was taken, and the lowest values are over-represented in it overall.
B1: unnamed (peptide)
chain: ILSGVIRSV
B2: unnamed (peptide)
chain: LLYDGKLSSA
B3: unnamed (peptide)
chain: LLVDVEPKV
B4: unnamed (peptide)
chain: QMISRIEYV
B5: unnamed (peptide)
chain: KLTENLVAL
B6: unnamed (peptide)
chain: FLNKEITSV
B7: unnamed (peptide)
chain: TLLTFFHEL
B8: unnamed (peptide)
chain: YLPEDFIRV
B9: unnamed (peptide)
chain: FVMETFVHL
B10: unnamed (peptide)
chain: ILTEAIKAA
B11: unnamed (peptide)
chain: TLLTDPPTA
B12: unnamed (peptide)
chain: VMFGGKQVVV
B13: unnamed (peptide)
chain: KLFNEFIQL
B14: unnamed (peptide)
chain: SLYSQVHQI
B15: unnamed (peptide)
chain: NLYEEWTQV
B16: unnamed (peptide)
chain: VLMTQQPRPVL
B17: unnamed (peptide)
chain: YLTAFTKNL
B18: unnamed (peptide)
chain: GLPRFGIEMV
B19: unnamed (peptide)
chain: KQTDLEITV
B20: unnamed (peptide)
chain: RVISELQEA
B21: unnamed (peptide)
chain: NVIERLQEA
B22: unnamed (peptide)
chain: AQFEHTILL
B23: unnamed (peptide)
chain: QLAQFVHEV
B24: unnamed (peptide)
chain: ALADFAELLRA
B25: unnamed (peptide)
chain: NLLEIAPHL
B26: unnamed (peptide)
chain: SLLDPVPEV
B27: unnamed (peptide)
chain: ELMEQVPHI
B28: unnamed (peptide)
chain: TLSQAIVKV
B29: unnamed (peptide)
chain: RIIDTVAQV
B30: unnamed (peptide)
chain: GLVDKLQAL
B31: unnamed (peptide)
chain: KVLGIVVGV
B32: unnamed (peptide)
chain: NQIEDNDDFQL
B33: unnamed (peptide)
chain: NLIPILKTV
B34: unnamed (peptide)
chain: SQTFVNPHV
B35: unnamed (peptide)
chain: YLLTESSKL
B36: unnamed (peptide)
chain: YLWPRGSPAL
B37: unnamed (peptide)
chain: FLDDVVHSL
B38: unnamed (peptide)
chain: SLHEFLVNL
B39: unnamed (peptide)
chain: RLMNDMTAV
B40: unnamed (peptide)
chain: RLLDGAFKL
B41: unnamed (peptide)
chain: SLLDGHFVL
B42: unnamed (peptide)
chain: VLIDYQRNV
B43: unnamed (peptide)
chain: FLSSVIQNL
B44: unnamed (peptide)
chain: QLYNQIIKL
B45: unnamed (peptide)
chain: IQDFEMPTV
B46: unnamed (peptide)
chain: VMLDVPIRL
B47: unnamed (peptide)
chain: HLIDDLLAA
B48: unnamed (peptide)
chain: ALFPAPLAQI
B49: unnamed (peptide)
chain: NIIELVHQV
B50: unnamed (peptide)
chain: KLGDFGLLV
B51: unnamed (peptide)
chain: FLNPDEVHAI
B52: unnamed (peptide)
chain: FLMENGSITSI
B53: unnamed (peptide)
chain: YLSGIAHFL
B54: unnamed (peptide)
chain: SLAQYLINA
B55: unnamed (peptide)
chain: TIPEAFRGV
B56: unnamed (peptide)
chain: KLLWTTSRV
B57: unnamed (peptide)
chain: RVIGTLEEV
B58: unnamed (peptide)
chain: YLDEDTIYHL
B59: unnamed (peptide)
chain: AALEEADKMFL
B60: unnamed (peptide)
chain: SVTSEGIKAV
B61: unnamed (peptide)
chain: TVADKIHSV
B62: unnamed (peptide)
chain: KMDEVLYSI
B63: unnamed (peptide)
chain: RLAEVGQYEQV
B64: unnamed (peptide)
chain: TLIGLSIKV
B65: unnamed (peptide)
chain: SVAEGRALMSV
B66: unnamed (peptide)
chain: FQVDEIYTV
B67: unnamed (peptide)
chain: ILDQKVALL
B68: unnamed (peptide)
chain: ILDQKINEV
B69: unnamed (peptide)
chain: VILESDPQQVV
B70: unnamed (peptide)
chain: IIADMDKWTV
B71: unnamed (peptide)
chain: SMGQLPHTV
B72: unnamed (peptide)
chain: ALERLLPQV
B73: unnamed (peptide)
chain: KLYQEVEIASV
B74: unnamed (peptide)
chain: SLLPFLKAV

target: HLA-A*02:01; test: thermal melting temperature (Tm) of peptide-HLA complex; higher = more thermostable pHLA complex; settings: C1R-A*02:01
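Note: lysates heated 10 min at 37–73 °C, complexes pulled down with pan-HLA I antibody, peptide signal by DIA-MS relative to 37 °C, Tm where half the complex is unfolded.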

Row | Sequence | thermal melting temperature [°C]
1 | B2 | 59.4
2 | B45 | 50.9
3 | B8 | 61.4
4 | B56 | 60.1
5 | B36 | 41.3
6 | B61 | 55.7
7 | B19 | 57.5
8 | B29 | 60.6
9 | B53 | 62
10 | B55 | 46.3
11 | B63 | 56.3
12 | B43 | 58.3
13 | B42 | 60.1
14 | B5 | 59
15 | B9 | 57
16 | B31 | 61
17 | B46 | 55.9
18 | B74 | 61.9
19 | B1 | 56.6
20 | B39 | 58.9
21 | B30 | 55.6
22 | B48 | 62.7
23 | B20 | 40.7
24 | B60 | 46
25 | B54 | 56.7

Row | Sequence | thermal melting temperature [°C]
26 | B16 | 48.8
27 | B32 | 42
28 | B59 | 53.3
29 | B27 | 48.9
30 | B26 | 62.5
31 | B50 | 60.4
32 | B24 | 62
33 | B18 | 60.1
34 | B6 | 59.6
35 | B28 | 54.1
36 | B35 | 55.2
37 | B70 | 54.6
38 | B37 | 58.8
39 | B44 | 56.1
40 | B23 | 62.3
41 | B13 | 57.8
42 | B14 | 60.2
43 | B21 | 57.2
44 | B49 | 57.1
45 | B71 | 41.4
46 | B62 | 59
47 | B64 | 56.7
48 | B68 | 60
49 | B66 | 56
50 | B15 | 59.9

Row | Sequence | thermal melting temperature [°C]
51 | B11 | 59.5
52 | B22 | 58.1
53 | B10 | 59.3
54 | B52 | 58.2
55 | B72 | 59.2
56 | B33 | 56
57 | B67 | 41.7
58 | B40 | 49.9
59 | B51 | 59.9
60 | B38 | 61.5
61 | B58 | 45.2
62 | B65 | 56.8
63 | B7 | 57.4
64 | B3 | 55.5
65 | B41 | 40.1
66 | B73 | 61
67 | B12 | 57.5
68 | B25 | 52.1
69 | B17 | 60.8
70 | B34 | 57.8
71 | B69 | 40.1
72 | B47 | 41.1
73 | B57 | 57.6
74 | B4 | 59.7
